This is a sample that favours compounds with a hit; in the whole collection about 1.2% have one here.
HTT cytoprotect – qHTS Multiplex Assay to Identify Dual Action Probes in a Cell Model of Huntington: Cytoprotection (ATP). PC12 HTT-Q103 induced, cytoprotection, ATP luminescence, 40 h. Potency, µM (titrated, usually from 56.4 µM), for inactives: cytoprotection (ATP increase), most hits filed as activators. 230,000 compounds, 0.14% hits. AID 1471, 2008; also: potency is read from the fitted curve at half-maximal effect; % of control where 0% means no effect; nearly all actives have a fitted effect of over 45% in size
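Huntington model: PC12 line, ecdysone-inducible HTTQ103 exon1–GFP, tebufenozide 100 nM. Test articles in a dose series. Endpoint luminescence from cellular ATP.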
PKM2 act – qHTS Assay for Activators of Human Muscle isoform 2 Pyruvate Kinase | purified PKM2, Kinase-Glo ATP luminescence, activation; response scale: 0% is enzyme alone, no compound | AID 1631, 2009 | 260,000 compounds, 0.34% hits | Pyruvate kinase PKM (Homo sapiens), P14618 | Potency, µM (top dose mostly 57.5 µM), inactives show top-dose activation, usual class: activators; also: potency is read from the fitted curve at half-maximal effect; % is scaled to controls: 0 for no effect and ±100 for the full control effect; nearly all actives have a fitted effect of over 55% in size
Target sequence (P14618 whole entry, looked up, canonical isoform): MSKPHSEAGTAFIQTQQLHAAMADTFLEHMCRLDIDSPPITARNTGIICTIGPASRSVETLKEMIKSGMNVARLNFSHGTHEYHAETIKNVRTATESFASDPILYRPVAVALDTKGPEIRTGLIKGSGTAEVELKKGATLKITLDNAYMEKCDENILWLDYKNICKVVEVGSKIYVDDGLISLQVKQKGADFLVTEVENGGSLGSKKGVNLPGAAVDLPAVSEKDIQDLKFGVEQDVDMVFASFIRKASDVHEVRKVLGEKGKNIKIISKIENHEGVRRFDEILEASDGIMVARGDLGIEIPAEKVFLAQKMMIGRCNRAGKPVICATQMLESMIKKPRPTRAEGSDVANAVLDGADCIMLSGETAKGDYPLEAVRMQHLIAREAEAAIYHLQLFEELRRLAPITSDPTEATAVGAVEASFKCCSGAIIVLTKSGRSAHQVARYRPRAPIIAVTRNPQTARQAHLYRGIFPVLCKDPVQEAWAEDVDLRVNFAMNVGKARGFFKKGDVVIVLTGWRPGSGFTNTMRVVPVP
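Purified hPK-M2 (>95%) run at intermediate activity with 0.1 mM ADP and 0.5 mM PEP in 50 mM imidazole pH 7.2, KCl, MgCl2; 1 h room temperature. ATP formed read by Kinase-Glo luminescence; normalized to uninhibited and no-enzyme controls.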
aGal spleen mod – qHTS Assay for Inhibitors and Activators of Human alpha-Galactosidase From Spleen Homogenate | Alpha-galactosidase A (Homo sapiens), P06280 | human spleen homogenate, 4MU-alpha-Gal fluorescence, 40 min | Potency, µM (doses to about 80 µM), without a hit: at the highest dose activity change, negative = inhibition, most hits filed as inhibitors | 240,000 compounds, 0.008% hits;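 also: potency is read from the fitted curve at half-maximal effect; 0% = enzyme with vehicle and -100% = no enzyme basal signal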
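Fluorogenic readout (Ex 365/Em 440 nm) of 4-methylumbelliferone released from 1 mM 4-MU-alpha-galactoside by spleen homogenate, 40 min at 37C, pH 5.0. Data normalized to no-enzyme and enzyme controls; Hill-equation AC50 from compound titrations.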
HTT aggregate – qHTS Multiplex Assay to Identify Dual Action Probes in a Cell Model of Huntington: Aggregate Formation (GFP); PC12 HttQ103-GFP aggregates, Acumen cytometry, 40 h; Potency, µM (series often up to 46.1 µM), inactives show at the top dose activity change, negative = inhibition, actives largely listed as inhibitors; AID 1688, 2009; 220,000 compounds, 1.1% hits; also: potency is read from the fitted curve at half-maximal effect; % is scaled to controls: 0 for no effect and ±100 for the full control effect; nearly all actives have a fitted effect of over 60% in size
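Inducible Q103 Huntingtin exon 1–GFP PC12 line, 1500 cells/well in phenol red free DMEM with 5% equine and 5% calf serum. Tebufenozide 100 nM induced expression; compounds titrated; aggregates quantified by cytometry.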
GLA inh pH 4.5 – qHTS Assay for Inhibitors of Human alpha-Galactosidase at pH 4.5 | AID 1467, 2008 | purified enzyme, 4-MU-alpha-Gal fluorescence, pH 4.5 | activity change, negative = inhibition, % at 105 µM | 230,000 tested, under 10 active | Alpha-galactosidase A (Homo sapiens), P06280;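 also: 0% = full activity with enzyme and -100% = basal without enzyme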
The depositor's hits bear a star; u = inconclusive; x = no result shown; [ ] = remark or other dose. Calls follow the shape of the dose curve; as a rule, active = well fitted curve in the direction sought with a large enough effect; inconclusive = small, poorly fitted or top-dose-only effect, or another doubt; inactive = no such curve, though single readings can be large; an effect the other way counts as inactive or inconclusive.

SMILES	HTT cytoprotect	PKM2 act	aGal spleen mod	HTT aggregate	GLA inh pH 4.5
COc1ccc(NC(=S)NC(NC(=O)c2cccc(C)c2)C(Cl)(Cl)Cl)c([N+](=O)[O-])c1 (configuration not stated)	-13%[1.9 µM]	0%	2%	4%	-8
COc1ccc(Cn2c(-c3ccc(C)cc3)c[n+]3ccccc23)cc1	22%[1.9 µM]	10%	-11%	8.9µM*	-3
O=C(O)CSCC(=O)Nc1ccc(Cl)cc1C(F)(F)F	-25%	0%	-6%	-6%[9.22 µM]	5
C[C@H](NC(=O)[C@@H]1C[C@H]1[C@@H](NC(=O)OCc1ccccc1)c1ccccc1)c1ccccc1	-6%	3%	-3%	x	0
CCCCCCCCCCCCCCCCCCNC(=O)OC[C@@H](COP(=O)([O-])OCC[n+]1ccsc1)OC	43%[1.9 µM]	x	x	x	x
O=C(/C=C\c1cccs1)c1c(O)ccc2ccc(=O)oc12	12%[10 µM]	-14%	0%	11µM*	-14
O=C(Nc1ccc(Cl)cc1)Nc1cc([N+](=O)[O-])ccc1F	-4%[10 µM]	3%	1%	20µM*	2
CCCC/C=C/[C@H](c1ccccc1)[C@H](CO)Cc1ccc2ccccc2c1	x	x	-6%	x	x
CSc1nc(Oc2ccc3ccccc3c2)c2ccccc2n1	-24%[10 µM]	-19%	2%	10µM*	-13
O=c1c2ccccc2oc2cc(O)c([C@@H]3COC[C@@H](CO)[C@@H](O)[C@@H](O)[C@H]3O)c(O)c12	-7%	x	x	x	x
CC1CC=CC2C1C(=O)N(Cc1ccccc1)C2c1ccc(-c2ccc(N(C)C)cc2)cc1F (configuration not stated)	x	x	1%	x	x
CCCNC(=O)OC[C@@H]1O[C@H](CCON=C(C)C)C=C[C@@H]1Oc1ccc(OC)cc1	-1%[10 µM]	x	-16%[17.5 µM]	x	x
FC(F)(F)c1cccc(N2CCN(C(=S)NC3CCCC3)CC2)c1	-6%[10 µM]	-10%	-3%	u	-10
CCN1C(=O)CS/C1=N\S(=O)(=O)c1ccc(Cl)cc1	-15%[10 µM]	7%	2%	15%	-4
CC(C)(C)c1ccc([C@@H](O)CCCN2CCC(C(O)(c3ccccc3)c3ccccc3)CC2)cc1	u	x	-1%[29.1 µM]	x	-3
CC(=O)C1=C(C)NC(SCc2cccc([N+](=O)[O-])c2)=C(C#N)C1c1ccco1 (configuration not stated)	-5%	7.9µM*	-7%	6%	-6
Cn1c(CSCc2ccc(Cl)cc2Cl)n[nH]c1=S	25%	28µM*	-3%	13%	7
CCC1=Nc2cc(C(=O)NCc3ccco3)ccc2Sc2ccccc21	-46%[10 µM]	18µM*	-2%	10%	-5
O=C(c1csnn1)N1CCC[C@@]2(CCN(Cc3cc(C(F)(F)F)cc(C(F)(F)F)c3)C2)C1	13%	x	2%	x	x
CC(C)(C)c1cc(C(=O)NCc2ccccc2)ccn1	-9%	-1%	-4%	11µM*	x
CN1C(=O)c2cccc3c(S(=O)(=O)Nc4ccccc4F)ccc1c23	x	11µM*	x	x	x
CCOC(=O)c1cc(CC)sc1N1C(=O)CC(Sc2ccccc2C(=O)O)C1=O (configuration not stated)	x	25µM*	3%	10%	4
Nc1nc2c(ncn2C2OC(CO)CC2O)c(=O)[nH]1 (configuration not stated)	x	x	-1%	x	-12
CC[C@@H](C)[C@@H](CO[C@@H](Cc1ccccc1)C(=O)N[C@@H](CCS(C)(=O)=O)C(=O)OC(C)C)NC[C@@H](N)CS	-66%	x	-14%	x	x
O=c1cnc2cnc(Oc3cccc(Cl)c3)nc2n1Cc1ccc(F)cc1	25%	x	-7%	x	x
SMILES	HTT cytoprotect	PKM2 act	aGal spleen mod	HTT aggregate	GLA inh pH 4.5
COc1ccc(NC(=O)NCCN2CCN(c3cc(OC)ccc3OC)CC2)cc1	x	-4%[11.5 µM]	x	x	x
CCn1cc(C(=O)NCc2ccco2)c(=O)c2cc(S(=O)(=O)N3CCCCCC3)ccc21	-95%[10 µM]	-18%	3%	13µM*	-12
CCN(CC)S(=O)(=O)c1ccc(Oc2ccccc2OC)cc1	17%[10 µM]	4%	-3%	-10%[9.22 µM]	3
CN(C)C=Nc1c(C(=O)c2ccccc2)sc2nccc(N(C)C)c12	x	4%	1%	6.3µM*	2
O=C(c1cnccn1)N1CCC[C@@]2(CCN(c3cccc(-c4ccccc4)c3)C2)C1	-6%	x	-12%	x	x
O=C1NC(=O)c2cc(Br)cc3cccc1c23	19%[10 µM]	5%	-6%	-3%	6
O=S(=O)(O)CC(S)CS (configuration not stated)	-24%	x	x	-10%	x
O=c1cnc2cnc(Nc3ccccc3)nc2n1C1CC1	20µM*	x	4%	x	x
O=C(Oc1c(Br)cc([N+](=O)[O-])cc1Br)c1cccnc1	34%[10 µM]	0%	5%	35µM*	0
COc1ccc(C(=O)C2CCCN(Cc3c(C)[nH]c4ccccc34)C2)c(OC)c1 (configuration not stated)	-15%[10 µM]	-2%	5%	35µM*	-2
COc1ccccc1CNc1nc(-c2ccoc2)nc2ccccc12	-78%	x	-22%	x	x
Cc1ccccc1NC(=O)c1ccc(-c2ccc(Cl)cc2Cl)o1	-20%	-2%	-5%	-1%	-4
CC(=O)Nc1ccc(NC(=O)CN(c2cc(Cl)ccc2Cl)S(C)(=O)=O)cc1	-7%	-11%	-4%	32µM*	-7
O=C(NC1CCCC1)C(c1ccncc1)N(Cc1ccccc1)C(=O)c1ccc(-c2ccccc2)[nH]1 (configuration not stated)	-13%[10 µM]	2%	-1%	u	-15
C=CCNCC(=O)N1N=C(c2ccc3ccccc3c2)CC1c1ccc(OC)cc1 (configuration not stated)	-2%[10 µM]	-3%	-1%	13µM*	-10
O=C(c1ccncc1)N1N=C(c2ccc(Br)cc2)CC1c1ccccc1O (configuration not stated)	x	7.9µM*	x	x	x
CC1CCCCN1C(=O)c1cccc(NC(=O)c2ccccc2)c1 (configuration not stated)	5%[10 µM]	1%	5%	-4%[9.22 µM]	2
Cn1c(=O)n(C)c2cc([N+](=O)[O-])c(N3CCN(S(=O)(=O)c4ccc(C(C)(C)C)cc4)CC3)cc21	16%[10 µM]	-7%	21%	13µM*	-8
